Results reported in PubChem BioAssay AID2620 (National Center for Advancing Translational Sciences (NCATS), 2010).
Inconclusive results are not listed. Calls come from the whole dose curve; as a rule, active = well fitted curve in the direction sought with a large enough effect; inconclusive = small, poorly fitted or top-dose-only effect, or another doubt; inactive = no such curve, though single readings can be large or run the other way.

What follows are compounds tested against Pyruvate kinase PKM (Homo sapiens) (UniProt P14618) (assay: Secondary LDH Assay for Activators of Human Pyruvate Kinase M1 Isoform: for Probe SAR). Details: purified hPK-M1, LDH-coupled NADH fluorescence kinetic; series mostly up to 58.2 µM; activity change, negative = inhibition: at the top concentration.
Chain of Pyruvate kinase PKM (Homo sapiens) (P14618 whole entry, looked up, canonical isoform): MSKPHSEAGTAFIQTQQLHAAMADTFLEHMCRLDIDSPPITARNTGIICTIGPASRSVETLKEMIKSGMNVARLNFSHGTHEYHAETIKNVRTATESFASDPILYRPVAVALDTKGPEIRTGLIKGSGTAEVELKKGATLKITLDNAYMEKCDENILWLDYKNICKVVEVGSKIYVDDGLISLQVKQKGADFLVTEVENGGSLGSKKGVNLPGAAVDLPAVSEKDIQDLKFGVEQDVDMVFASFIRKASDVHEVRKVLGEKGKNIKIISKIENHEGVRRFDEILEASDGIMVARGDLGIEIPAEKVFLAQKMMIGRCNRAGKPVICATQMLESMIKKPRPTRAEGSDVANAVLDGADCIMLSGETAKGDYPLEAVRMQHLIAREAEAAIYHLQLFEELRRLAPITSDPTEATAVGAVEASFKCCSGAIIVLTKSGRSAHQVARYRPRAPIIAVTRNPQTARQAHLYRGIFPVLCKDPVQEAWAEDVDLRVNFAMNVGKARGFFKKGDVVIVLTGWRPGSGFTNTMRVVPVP
How it was run: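 Kinetic LDH-coupled read: initial rates from NADH fluorescence loss over 3-6 min, normalized to uninhibited controls. Final conditions 10 nM hPK-M1, 1 uM LDH, PEP 0.1 mM, ADP 4.0 mM, NADH 0.2 mM in Tris-Cl pH 8.0 with KCl and MgCl2.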
Note: % of control where 0% means no effect.

Activity change, negative = inhibition, inactive:
O=C1c2ccccc2C(=O)N1c1noc2ccccc12 -6.06%
O=S1(=O)N=C(Oc2cccc(Cl)c2)c2ccccc21 2.94%
Cc1ccccc1OC1=NS(=O)(=O)c2ccccc21 2.65%
COc1ccccc1OC1=NS(=O)(=O)c2ccccc21 1.77%
O=C1c2ccccc2C(=O)N1c1cnc2ccccc2c1 -5.54%
O=C1CCc2cc(S(=O)(=O)Nc3cccc(Br)c3)ccc2N1 -0.337%
O=C1c2ccccc2C(=O)N1Cc1ccccc1 -1.98%
Cc1ccc(NS(=O)(=O)c2ccc3c(ccn3C)c2)cc1C 7.17%
COc1ccc(N2C(=O)c3ccccc3C2=O)cc1 6.4%
Cc1ccc(NS(=O)(=O)c2ccc3c(c2)N(C)C(=O)CO3)cc1C 3.09%
COc1cccc(OC2=NS(=O)(=O)c3ccccc32)c1 7.2%
Cc1ccccc1Nc1c(-c2ccc(Cl)s2)nc2ccccn12 -1.95%
Cc1ccc(N(C)S(=O)(=O)c2ccc3c(c2)CCC(=O)N3)cc1C 0.592%
CCNc1cccc(S(=O)(=O)N2CCN(S(=O)(=O)c3ccc4c(c3)OCCO4)CC2)c1 -3.37%
Cc1ccc(NS(=O)(=O)c2ccc3c(c2)CCC(=O)N3)cc1 5.13%
O=C1CCc2cc(S(=O)(=O)Nc3ccc(F)cc3)ccc2N1 -3.57%
O=C1c2ccccc2C(=O)N1Cc1cccnc1 -1.54%
Cc1ccccc1NS(=O)(=O)c1ccc2c(c1)CCC(=O)N2 4.43%
O=C1c2ccccc2C(=O)N1c1cccc2ncccc12 -3.84%
O=C1c2ccccc2C(=O)N1c1cccc2ccncc12 -5.12%
COc1cccc(N2C(=O)c3ccccc3C2=O)c1 6.23%
O=C1CCc2cc(S(=O)(=O)Nc3ccc(Cl)cc3)ccc2N1 -4.92%
COc1ccc(Nc2c(-c3ccc(C)o3)nc3ccccn23)cc1 12%
Cc1ccc(NS(=O)(=O)c2cc3c(cc2Cl)NC(=O)CO3)cc1C 4.06%
Cc1ccc(OC2=NS(=O)(=O)c3ccccc32)cc1 0.776%
Cc1ccc(NS(=O)(=O)c2cc3c(cc2-c2ccco2)NC(=O)CO3)cc1C 18.3%
CSc1cc2c(s1)c1cnn(Cc3cccc(O)c3)c(=O)c1n2C 7.87%
Cc1ccc(NS(=O)(=O)c2cc3c(cc2F)NC(=O)CC3)cc1Cl 4.31%
CN=c1nc(-c2ccccc2)n(-c2ccccc2)s1 7.26%
Cc1nc(-c2ccc(S(=O)(=O)Nc3ccc(C)c(C)c3)s2)cs1 19.5%
